Screening results as filed in PubChem BioAssay.
Cruzain noTriton: qHTS Assay for Promiscuous and Specific Inhibitors of Cruzain (without detergent); Cruzipain (Trypanosoma cruzi), P25779; purified cruzain, Z-FR-AMC fluorescence, no detergent; Potency, µM, without a hit: max response, negative = inhibition, hits mostly inhibitors; 2.3% of 200,000 active; AID 1476, 2009;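 also: plate controls were enzyme without inhibitor for no effect and buffer without enzyme for full effect; nearly all actives have a fitted effect of over 40% in size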
Target sequence (P25779 123-467 limits assumed): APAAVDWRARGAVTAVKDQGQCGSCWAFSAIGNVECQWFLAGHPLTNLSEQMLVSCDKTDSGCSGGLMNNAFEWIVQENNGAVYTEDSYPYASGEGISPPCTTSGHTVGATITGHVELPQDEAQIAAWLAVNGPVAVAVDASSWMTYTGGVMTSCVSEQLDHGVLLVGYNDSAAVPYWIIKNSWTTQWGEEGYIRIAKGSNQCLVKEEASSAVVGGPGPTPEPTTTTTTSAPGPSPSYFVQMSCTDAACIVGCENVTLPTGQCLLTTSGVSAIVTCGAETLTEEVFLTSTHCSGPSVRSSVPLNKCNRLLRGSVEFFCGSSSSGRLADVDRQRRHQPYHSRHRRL
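Purified cruzain at 1.5 nM, pre-incubated 15 min with compound at room temperature in 100 mM sodium acetate pH 5.5, 5 mM DTT, 0.00005% Triton X-100. Reaction started with 2 uM Z-FR-AMC; AMC fluorescence increase over 60 s gives rate.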
Cruzain inh Det: qHTS Assay for Promiscuous and Specific Inhibitors of Cruzain (with detergent) | purified cruzain, Z-FR-AMC fluorescence, 0.01% Triton | Potency, µM, inactives show max response, negative = inhibition, most hits filed as inhibitors | 0.43% of 200,000 active | AID 1478, 2009;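 also: plate controls were neutral wells for no effect and buffer without enzyme for full effect; nearly all actives have a fitted effect of over 40% in size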
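15 min RT preincubation of 1.5 nM cruzain with compound, then 2 uM Z-FR-AMC added; kinetic AMC fluorescence, 60 s delta. Triton X-100 0.01%, pH 5.5.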
Numbers without * were called inactive. Most compounds without a hit are left out; they make up all but 2.6% or so of the library. Calls follow the shape of the dose curve; as a rule, active = well fitted curve in the direction sought with a large enough effect; inconclusive = small, poorly fitted or top-dose-only effect, or another doubt; inactive = no such curve, though single readings can be large; an effect the other way counts as inactive or inconclusive. Potency is read from the fitted curve at half-maximal effect.

CCOc1cc(/C=C2\CCC/C(=C\c3cc(Cl)c(O)c(OCC)c3)C2=O)cc(Cl)c1O was read as Cruzain noTriton 13µM* and Cruzain inh Det 6%.
For COc1ccc(N(C(=O)c2cccc(C)c2)S(=O)(=O)c2ccc(Cl)cc2)cc1 the results were Cruzain noTriton -30% and Cruzain inh Det -3%.
Screening O=c1c(Oc2ccccc2F)coc2cc(OCc3cnn(-c4ccccc4)c3)ccc12 returned Cruzain noTriton -29% and Cruzain inh Det -4%.
Screening N[C@@H](CO)C(=O)O returned Cruzain noTriton -1% and Cruzain inh Det -1%.
CCCN(CCC)S(=O)(=O)c1ccc(C(=O)Nc2nc3c(s2)CCc2ccccc2-3)cc1 was read as Cruzain noTriton 7.9µM* and Cruzain inh Det 1%.
`COc1ccc(/C=C\c2onc(C)c2S(=O)(=O)N2CCC(C(=O)Nc3ccc(F)cc3F)CC2)cc1` gave Cruzain noTriton 1% and Cruzain inh Det -3%.
For O=c1cc(/N=C/c2coc3c(ccc4ccccc43)c2=O)[nH]c(=S)[nH]1 the results were Cruzain noTriton 7.9µM* and Cruzain inh Det -6%.
O=C1OCCN1C(=O)[C@H]1[C@H](c2ccc([N+](=O)[O-])cc2)C(c2ccc(F)cc2)=NN1c1ccccc1 was read as Cruzain noTriton inconclusive and Cruzain inh Det 4%.
`CCOC(=O)c1oc2ccccc2c1NC(=O)C1CCCCC1` gave Cruzain noTriton -24% and Cruzain inh Det 7%.
`CCc1ccccc1NC(=O)c1ccc2c(SCC(=O)O)c3c(nc2c1)CCC3` gave Cruzain noTriton -11% and Cruzain inh Det 1%.
Screening CC(C)Oc1ccc(C(=O)NCC(c2ccc(N(C)C)cc2)N2CCc3ccccc32)cc1 (stereo unspecified) returned Cruzain noTriton inconclusive and Cruzain inh Det -4%.
`CN(C)c1ccc(/C=C/C(=O)c2cccc(Br)c2)cc1` gave Cruzain noTriton -4% and Cruzain inh Det -2%.
`COc1ccc(NC(=O)c2c(NC(=O)C(F)(F)F)sc3c2CCCCC3)cc1` gave Cruzain noTriton -8% and Cruzain inh Det -6%.
For O=C(Nc1cccc(NC(=O)c2ccc(-c3ccc(Br)cc3)o2)c1)c1ccccc1 the results were Cruzain noTriton 5µM* and Cruzain inh Det -12%.
C=CCSc1nnc2c(n1)OC=Nc1ccc(Br)cc1-2 was read as Cruzain noTriton 25µM* and Cruzain inh Det -5%.
`CCCCC(CC)CNC(=O)CCCCCn1c(=O)[nH]c2ccsc2c1=O` (stereo unspecified) gave Cruzain noTriton inconclusive and Cruzain inh Det -5%.
For Cc1cc2cc(CN(Cc3cccs3)C(=S)NCc3ccco3)c(=O)[nH]c2cc1C the results were Cruzain noTriton inconclusive and Cruzain inh Det -5%.
`CCOC(=O)C1=C(C)N=c2s/c(=C\c3cccn3C)c(=O)n2C1c1cccc(OC)c1OC` (stereo unspecified) gave Cruzain noTriton inconclusive and Cruzain inh Det -9%.
For CCOc1ccc(C2c3c(oc4ccc(C)cc4c3=O)C(=O)N2CCCN(C)C)cc1 (stereo unspecified) the results were Cruzain noTriton -4% and Cruzain inh Det -1%.
Screening COc1ccc(CCNC(=O)c2c(Nc3ccccc3C)sc(C(=O)c3ccccc3)c2N)cc1OC returned Cruzain noTriton inconclusive and Cruzain inh Det -2%.
CCCCCCCCCCCCCCC[C@@H](O)[C@@H](N)CO was read as Cruzain noTriton inconclusive and Cruzain inh Det 2%.
Screening COc1ccc(-c2cc3nc(-c4ccc(C)cc4)cc(C(F)(F)F)n3n2)cc1 returned Cruzain noTriton 1% and Cruzain inh Det -1%.
Screening Cc1cccc(N(C)S(=O)(=O)c2nnc(NC(=O)c3cccs3)s2)c1 returned Cruzain noTriton 0% and Cruzain inh Det -1%.
Screening Cc1ccc(-c2nn3c(-c4cccc(Cl)c4)nnc3s2)cc1 returned Cruzain noTriton inconclusive and Cruzain inh Det -6%.
CCOc1ccc(C(=O)Nc2cccc(NC(=O)c3ccco3)c2)cc1Cl was read as Cruzain noTriton -3% and Cruzain inh Det -9%.
Screening CCOc1cccc(CC(=O)N2CCc3c([nH]c4ccccc34)C2c2ccc(C)cc2)c1OCC (stereo unspecified) returned Cruzain noTriton inconclusive and Cruzain inh Det 2%.
Screening COc1ccc(/C=C/c2nc(C#N)c(N3CCC(C(N)=O)CC3)o2)cc1OC returned Cruzain noTriton 32µM* and Cruzain inh Det inconclusive.
CCOC(=O)c1c(S(=O)(=O)N2CCCC(C(=O)N(C)Cc3ccccc3)C2)c(C)n(C)c1C (stereo unspecified) was read as Cruzain noTriton 23% and Cruzain inh Det 0%.
`COC(=O)c1ccc(-c2nc3ccc(C)cc3o2)cc1` gave Cruzain noTriton 13% and Cruzain inh Det -2%.
NC(=O)C1(N2CCCCC2)CCN(C(=O)Nc2ccc(F)cc2F)CC1 was read as Cruzain noTriton inconclusive and Cruzain inh Det -1%.
COc1cccc(NC(=O)CSc2nc3c([nH]c4ccccc43)c(=O)n2-c2cc(C)cc(C)c2)c1 was read as Cruzain noTriton 16µM* and Cruzain inh Det 1%.
CCc1ccc(C(=O)COC(=O)c2cccc(N3C(=O)c4c(C)nc5ccccc5c4C3=O)c2)cc1 was read as Cruzain noTriton 6.3µM* and Cruzain inh Det 4%.
Screening Cc1cc(NC(=O)CSc2nnc(Nc3ccccc3)s2)no1 returned Cruzain noTriton 16µM* and Cruzain inh Det 0%.
For Cc1cccc(NC(=O)Cn2nnc(-c3nc(-c4ccncc4)no3)c2N)c1 the results were Cruzain noTriton 9% and Cruzain inh Det -3%.
Screening COc1cccc(NC(=O)Cn2nnc(-c3nc(-c4ccccc4)no3)c2N)c1 returned Cruzain noTriton inconclusive and Cruzain inh Det -2%.
For CCC(Sc1nncn2c1cc1occc12)C(=O)Nc1ccc(C)c(Cl)c1 (stereo unspecified) the results were Cruzain noTriton -23% and Cruzain inh Det -7%.
c1coc(CN2CN=C(Nc3nc4ccccc4s3)NC2)c1 was read as Cruzain noTriton 13µM* and Cruzain inh Det inconclusive.
`Cc1cnc(CNc2nc(-c3c(C)noc3C)nc3ccccc23)cn1` gave Cruzain noTriton 12% and Cruzain inh Det -3%.
For O=C(C1CCCN(S(=O)(=O)c2cccs2)C1)N1CCN(c2cccc(Cl)c2)CC1 (stereo unspecified) the results were Cruzain noTriton -16% and Cruzain inh Det -8%.
CC(C)CC(=O)NC1(C(F)(F)F)C(=O)Nc2c1c(=O)[nH]c(=O)n2-c1ccccc1 (stereo unspecified) was read as Cruzain noTriton -3% and Cruzain inh Det -1%.
For Cc1cc(C)cc(N2C(=O)CSC23C(=O)N(CC(=O)NC2CCCCC2)c2ccccc23)c1 (stereo unspecified) the results were Cruzain noTriton -10% and Cruzain inh Det -3%.
For Cc1[nH]c2ccccc2c1CCNC(=O)c1ccc2c(c1[N+](=O)[O-])C(=O)c1ccccc1C2=O the results were Cruzain noTriton 10µM* and Cruzain inh Det 2%.
`Cc1ccc(S(=O)(=O)c2cn(CC(=O)Nc3cccc(Cl)c3)c3ccccc3c2=O)cc1` gave Cruzain noTriton 32µM* and Cruzain inh Det -2%.
CCOc1cccc(NC(=O)CSc2nc(C)c3c(c2C#N)CCCC3)c1 was read as Cruzain noTriton 7.9µM* and Cruzain inh Det 4%.
COc1ccc(Nc2sc(C(=O)c3ccccc3)c(N)c2C(=O)Nc2cc(C)ccc2C)c(OC)c1 was read as Cruzain noTriton 10µM* and Cruzain inh Det -1%.
Screening O=C(Nc1ccc(N2CCCC2)cc1)c1ccc2ccccc2c1 returned Cruzain noTriton 16µM* and Cruzain inh Det -23%.
CCOc1ccc(S(=O)(=O)N(CC(=O)Nc2ccc3c(c2)OCO3)c2ccccc2)cc1 was read as Cruzain noTriton -2% and Cruzain inh Det -1%.
